Shn3 inh set2: reduces Shn3 3'UTR luciferase signal in osteoblasts; AID 588674; Clone20 osteoblast Shn3 3'UTR firefly luciferase, 24 h; inhibition, % at 12.5 µM; actives 0.52% (n = 360,000);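 active = mean inhibition of at least 75% with every replicate also reaching 75%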;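 note: 0% = median of neutral control wells and 100% = pilot-screen positive control compound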
MITF TRPM1 inh: MITF TRPM1 promoter inhibition in SK-MEL-5 cells; SK-MEL-5 TRPM1 promoter luciferase, 24 h; inhibition, % at 12.5 µM; actives 0.83% (n = 330,000);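 active = mean inhibition across replicates of 60% or more, whatever share of single replicates reaches that level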
CF NFkB block: cystic fibrosis NF-kB activation inhibition. KKLEB NF-kB-GFP reporter, PAF-induced, GFP fluorescence overnight. inhibition, % at 5 µM. actives 0.86% (n = 360,000). AID 588850;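 active = at least 50% inhibition at 5 µM, scaled per plate between neutral and stimulator controls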;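 note: PAF is a Pseudomonas aeruginosa culture filtrate used as stimulus; plate controls were PAF-stimulated DMSO wells for no effect and unstimulated DMSO wells for full effect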
Peg3 prom inh: inhibitors of Peg3 promoter. inhibition, % at 20 µM. actives 1.7% (n = 360,000). HeLa PEG-Prom luciferase reporter, luminescence, overnight;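 active = inhibition of at least 50% at 20 µM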
KKLEB tox: CF airway cell cytotoxicity counter-screen; KKLEB CF airway cells viability, ATPlite luminescence, overnight; stronger effect = lower value; cells stimulated with P. aeruginosa culture filtrate; activity change (cytotoxicity), % at 5 µM; actives 0.36% (n = 360,000);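 active = corrected activity change at or below -50% at 5 µM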
HIF-2a block: inhibitors of HIF-2a; 786-0 RCC cells HIF-2a reporter, luciferase luminescence, overnight; inhibition, % at 18.8 µM; actives 0.72% (n = 360,000);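 active = inhibition of the luminescence signal of 40% or more relative to plate controls, in a single-dose primary screen at 18.75 µM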
Starred values were filed as active, the others as inactive; ? = inconclusive; · = no result given. Shown are actives, neighbours in structure and some others; about 2.8% of the full set was active somewhere.

SMILES	Shn3 inh set2	MITF TRPM1 inh	CF NFkB block	Peg3 prom inh	KKLEB tox	HIF-2a block
CN1CCC(O)(c2cccs2)C(C(=O)c2cccs2)C1 (stereo not given)	-11	-2	7	3	3	13
COc1ccc(/C=N\N=C(N)N)cc1	14	-1	-3	14	14	7
Cc1[nH]c2ccccc2c1CCNCc1cccnc1	-25	-3	-12	-6	3	16
N#CC(Br)Br	2	-5	1	-1	7	9
CN(C)c1ccc(/C=C/C=C2/C(=O)NC(=O)N(c3ccccc3)C2=O)cc1	19	83*	70*	103*	-27	3
COc1cc2c(cc1OC)C1[C@H]3C(=CC[C@H]1OC2O)CCN3C (stereo not given in full)	6	-4	-27	6	10	0
C/C(=N\N1CCCCCC1)c1c(O)n(-c2ccccc2C)c(=O)[nH]c1=O	17	12	2	8	-8	17
CSCCC(c1nnnn1Cc1ccccc1)N1CCC(n2c(=O)[nH]c3ccccc32)CC1 (stereo not given)	79	·	87*	65*	-104*	-17
CC1=C(C)CC2(CC1)C(=O)NC(=O)NC2=O	-41	4	-21	61*	20	-4
Cc1nc2c(=O)n(C)c(=O)nc-2n(C)n1	98*	110*	77*	105*	-74*	81*
COc1ccc(-n2c(/C=C/c3ccc(O)c(O)c3)nc3ccccc3c2=O)cc1	-41	9	-30	55*	-11	18
CC(C)(C)n1nnnc1C(c1ccccc1)N1CCC2(CC1)C(=O)NCN2c1ccccc1 (stereo not given)	-15	·	-7	20	-23	18
Cc1ccc(N2C(=O)NC(=O)/C(=C\C=C\c3ccco3)C2=O)cc1C	?	90*	80*	76*	-38	76*
O=C1NC(=O)C(=Cc2ccc(-c3ccc(F)cc3O)o2)C(=O)N1	18	46	39	9	-5	48*
CCCNC(=O)Cn1cnc2sc(C(=O)N3CCC4(CC3)OCCO4)c(C)c2c1=O	3	-15	-22	-2	11	11
O=c1[nH]c2ccccc2n1C1CCN(C(c2nnnn2C2CCCCC2)C2CC2)CC1 (stereo not given)	4	·	-3	41	3	-13
Cc1ccc2c(C)c3ccc4ccccc4c3c[n+]2c1	13	68*	-126	55*	6	0
CSCCC(c1nnnn1C1CCCCC1)N1CCC2(CC1)C(=O)NCN2c1ccccc1 (stereo not given)	4	·	-21	17	-19	-6
Cc1cccc(N2C(=O)NC(=O)/C(=C\C=C\c3ccco3)C2=O)c1	98*	98*	88*	45	-9	39
C=C(C)[C@@H]1[C@H]2OC(=O)[C@H]1[C@]1(O)C[C@H]3O[C@]34C(=O)O[C@H]2[C@]14C	3	-16	-30	-13	12	-6
CCCCCCCSc1cc(OC)c(CCN(C)C)cc1OC	-10	-3	5	104*	-5	6
COC(=O)N1Cc2ccccc2-n2nncc2C1	-8	·	2	0	-1	15
Brc1ccc(-[n+]2c(-c3ccccc3)cc(-c3ccccc3)cc2-c2ccccc2)cc1	90*	70*	30	31	-9	2
Cn1c(O)c(C=Nc2ccc(F)cc2)c(=O)[nH]c1=O	-1	9	-11	74*	13	7
COC(=O)C1=C(c2ccc3ccccc3c2)C[C@@H]2CC[C@H]1N2C(=O)NC1CC1	9	4	0	2	-2	23
SMILES	Shn3 inh set2	MITF TRPM1 inh	CF NFkB block	Peg3 prom inh	KKLEB tox	HIF-2a block
Cc1nc2ncnn2c(C)c1CCC(=O)N1CCC2(CC1)OCCO2	2	3	5	5	8	7
Cc1cccc(-c2nc3ccc(C(=O)N4CCC5(CC4)OCCO5)cc3nc2-c2cccc(C)c2)c1	7	-8	18	56*	-6	9
CCCNC(=O)c1c(N)n(Cc2ccc3c(c2)OCO3)c2nc3ccccc3nc12	9	-1	51*	41	-64*	11
CCCOC(=O)c1ccc(-[n+]2c(-c3ccccc3)cc(-c3ccccc3)cc2-c2ccccc2)cc1	52	64*	29	48	-10	-9
CNCC(O)c1cccc(OC(=O)c2ccccc2C)c1 (stereo not given)	-7	-20	0	2	2	10
Cc1nc(C)c(C(=O)NN=Cc2ccc(N(CCCl)CCCl)cc2)s1	4	4	-7	21	9	7
CCOC(=O)C1(c2ccccc2)CCN(CCC(=O)Nc2cccc(Br)c2)CC1	31	19	0	59*	2	9
CSCCC(c1nnnn1C1CCCCC1)N1CCC(n2c(=O)[nH]c3ccccc32)CC1 (stereo not given)	17	·	33	46	2	-15
COC(=O)c1cn(Cc2ccc(F)cc2)c2ccccc12	-24	·	-6	4	0	-5
O=Cc1c(C(=O)O)n(Cc2ccccc2F)c2ccccc12	-4	22	0	-5	10	14
COc1ccc2[nH]c(C)c(CCNCc3cn(C)c4ccccc34)c2c1	54	47	39	87*	-19	9
CCC1CN2CCc3cc(OC)c(OC)cc3C2CC1CC1NCCc2c1[nH]c1ccc(O)cc21 (stereo not given)	92*	97*	89*	99*	-27	57*
OC(c1cccc(Cl)c1)(c1cccc(Cl)c1)C1CN2CCC1CC2 (stereo not given)	6	-1	18	96*	-10	11
COc1ccc(NC2Oc3cc4c(cc3C(c3cc(OC)c(OC)c(OC)c3)C2C)OCO4)cc1 (stereo not given)	-12	18	38	-20	-24	25
CC(C)COC(=O)N1Cc2ccccc2-n2nncc2C1	-9	·	-9	-14	7	-2
COc1cc2c(c(OC)c1OC)-c1ccc(O)c(=O)cc1C(NC(C)=O)CC2 (stereo not given)	-8	51	54*	-34	-18	-8
COc1cc2c(cc1OC)C13CCN4C=C5CCOC6CC(=O)N2C1C6C5CC43 (stereo not given)	8	0	15	-5	-3	12
CCN(CC)c1ccc(C=C2C(=O)NC(=S)NC2=O)cc1	57	44	66*	104*	-13	68*
CC1CC(C)(O)CC(C(O)CC2CC(=O)NC(=O)C2)C1=O (stereo not given)	94*	67*	91*	96*	0	55*
CN(C)P(=O)(N(C)C)N1CC1	2	1	-9	6	-1	14
O=[N+]([O-])c1ccc(O)c([N+](=O)[O-])c1	-15	-6	23	-2	-13	-8
CC(CC(C)(C)N1CC1)=NNC(=O)Nc1cccc2ccccc12	9	3	-11	17	-1	-2

Bioassay records (PubChem)
